Source: PubChem BioAssay (National Center for Advancing Translational Sciences (NCATS))
TDP1 cell CPT = growth inhibition of DT40 Tdp1-/-;hTDP1 cells with camptothecin (screen for TDP1 inhibitors) | Potency, µM (series often up to 46.2 µM), inactives show top-dose activity change, negative = growth inhibition, most hits filed as inhibitors | chicken DT40 Tdp1-/-;hTDP1 cells + 20 nM CPT, ATP luminescence, 48 h | AID 686979 | 420,000 compounds, 12% hits; also: potency is read from the fitted curve at half-maximal effect; % is scaled to controls: 0 for no effect and ±100 for the full control effect; nearly all actives have a fitted effect of over 55% in size
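Chicken DT40 Tdp1-/- cells complemented with human TDP1, 400 cells/well, exposed to compounds plus 20 nM camptothecin for at least 48 h at 37 C; viability read as ATP content by CellTiter-Glo luminescence.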
DRD3 agonist = activates the human D3 dopamine receptor. D3R DiscoveRx beta-arrestin cells, luminescence, 90 min. max activation, %. 410,000 compounds, 0.58% hits. AID 652048; in the data active = max activation above about 30%; also: 0% is about no effect
Target sequence (P35462 whole entry, looked up): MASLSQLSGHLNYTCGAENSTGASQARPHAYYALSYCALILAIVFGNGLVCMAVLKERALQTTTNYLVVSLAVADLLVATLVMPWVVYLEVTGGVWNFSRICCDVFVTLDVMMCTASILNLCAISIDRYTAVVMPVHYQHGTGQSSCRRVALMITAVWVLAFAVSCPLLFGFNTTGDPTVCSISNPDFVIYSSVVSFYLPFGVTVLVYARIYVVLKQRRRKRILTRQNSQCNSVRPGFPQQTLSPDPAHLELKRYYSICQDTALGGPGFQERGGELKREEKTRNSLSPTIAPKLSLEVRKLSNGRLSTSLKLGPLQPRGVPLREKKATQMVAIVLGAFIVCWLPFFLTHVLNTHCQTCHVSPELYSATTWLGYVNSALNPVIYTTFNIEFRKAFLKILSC
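Agonist mode: compounds and dopamine controls were applied to plated cells for 90 min at 37 degrees C after an overnight attachment at 1500 cells/well. Luminescent read-out followed 30 - 60 minutes at room temperature with DiscoveRx detection reagent.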
IL-1B inflam inh = inhibitors of inflammasome signaling (IL-1 beta secretion) | THP-1 LPS/ATP IL-1B secretion, AlphaLISA, 16 h; hits give low values | activity change, % at 57.5 µM | 360,000 compounds, 4.7% hits; in the data active = activity change below about -50%; inconclusive = mostly about -30% to -49%; also: % is scaled to controls: 0 for no effect and ±100 for the full control effect
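THP-1 cells pretreated 1 hr with compounds (up to 57.5 uM final), then stimulated with LPS (250 ng/mL final) plus ATP (1.25 mM final); secreted IL-1B measured by AlphaLISA after 16 hr, decreased signal indicating inhibition.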
ClpP mod = qHTS Assay for Activators of ClpP; Potency, µM (titrated, usually from 57.5 µM), for the others: at the top dose activity change, negative = active; purified B. subtilis ClpP, FRET peptide cleavage, 20 min; ATP-dependent Clp protease proteolytic subunit (Bacillus subtilis (strain 168)), P80244; AID 651965, 2013; 340,000 compounds, 1.9% hits; active = well fitted falling curve with a large enough effect; inconclusive = small, poorly fitted or top-dose-only effect; inactive = no such curve, though single readings can be large or run the other way; also: potency is read from the fitted curve at half-maximal effect; the source files actives as falling curves though it sought activators and does not explain the sign; nearly all actives have a fitted effect of over 65% in size
Target sequence (P80244 whole entry, looked up): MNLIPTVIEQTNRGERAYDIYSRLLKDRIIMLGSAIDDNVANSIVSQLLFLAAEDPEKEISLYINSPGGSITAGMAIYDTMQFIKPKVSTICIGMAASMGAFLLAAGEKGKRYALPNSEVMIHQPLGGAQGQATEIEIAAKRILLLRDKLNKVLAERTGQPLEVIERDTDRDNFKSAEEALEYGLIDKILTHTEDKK
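Purified B. subtilis ClpP, 10 microg/mL final in Tris/HCl pH8 with KCl, BSA, glycerol and Tween-20, cleaved an Abz/nitrotyrosine-quenched decapeptide. Fluorescence (ex 320, em 430) was read at 0 and 20 min at room temperature. Delta was normalized to 5.8 microM ADEP and DMSO/no-enzyme controls.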
D3 antag = blocks the human D3 dopamine receptor; D3R cells, DiscoveRx beta-arrestin luminescence, antagonist mode; hits give low values; P35462; 360,000 compounds, 2.5% hits; AID 652054; max response, negative = inhibition, %; in the data active = max response below about -50%; inconclusive = no clear call, values can overlap the other calls; also: % is scaled to controls: 0 for no effect and ±100 for the full control effect
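Cells plated overnight at 1500 cells/well, then exposed to library compounds with dopamine controls for 90 minutes at 37 degrees C. DiscoveRx reagent added for 30–60 minutes at room temperature; luminescence read, quantitative HTS format.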
TDP1 cell noCPT = qHTS for Inhibitors of human tyrosyl-DNA phosphodiesterase 1 (TDP1): qHTS in cells in absence of CPT; DT40 Tdp1-/- hTDP1 cells, no CPT, ATP luminescence, 48 h; 420,000 compounds, 15% hits; Potency, µM (series often up to 46.2 µM), for the others: at the highest dose activity change, negative = growth inhibition, hits mostly inhibitors; also: potency is read from the fitted curve at half-maximal effect; % is scaled to controls: 0 for no effect and ±100 for the full control effect; nearly all actives have a fitted effect of over 55% in size
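Luminescent ATP content (CellTiter-Glo) served as the growth readout. Knockout chicken DT40 cells expressing human TDP1 were exposed to compounds without camptothecin for a minimum 48 hr at 37 °C.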
* marks the source's active call; other numbers are inactive results; i = inactive; ? = inconclusive; . = not tested or not shown; ! = not active in a repeat. This is a sample that favours compounds with a hit; in the whole collection about 21% have one here. Unless noted, calls follow the shape of the dose curve; as a rule, active = well fitted inhibition curve with a large enough effect; inconclusive = small, poorly fitted or top-dose-only effect; inactive = flat fitted curve, though single readings scatter.

SMILES	TDP1 cell CPT	DRD3 agonist	IL-1B inflam inh	ClpP mod	D3 antag	TDP1 cell noCPT
CC(C)(C)NNC(=S)Nc1ccc(S(=O)(=O)N2CCOCC2)cc1	-9.2%	31.7*	16.2	.	6.0	?
COc1ccc(CCn2c(C(C)C)nc3oc4ccccc4c(=O)c3c2=O)cc1	?	4.7	-8.4	2.7%	-0.4	29.1µM*
O=S(=O)(c1ccccc1)N1CCN(C(=S)Nc2ccc(Br)cc2)CC1	?	-0.1	-50.4*	0.2%	5.7	-11.3%
CCc1cc(SC#N)ccc1N	-24.6%	-6.0	-102.3*	.	-2.4	?
COc1cc(NS(=O)(=O)c2ccc(-c3ccc(=O)[nH]n3)o2)cc(OC)c1OC	-0.9%	-0.5	-25.5	-2.8%	-12.2	26.3%
CCc1ccc(-c2c(C)sc(NC(C)=O)c2C(N)=O)cc1	?	-6.1	?	8.3%	43.1	23.1µM*
CCC(Sc1ncnc2c1c(-c1ccccc1)cn2-c1ccc(OC)cc1)C(=O)OC (configuration not stated)	?	8.1	22.7	31.6µM*	3.2	?
COc1ccccc1-c1nccc(NCc2cccc(C)c2)n1	16.4µM*	.	.	.	.	10.3µM*
Cc1ccc(S(=O)(=O)N(C)C)cc1NC(=S)N1CCN(Cc2ccc3c(c2)OCO3)CC1	14.6µM*	-1.4	30.0	0.6%	-2.2	16.4µM*
COc1ccc(-c2csc(NC(=O)CSCc3c(C)noc3C)n2)cc1OC	?	14.2	?	-1.6%	8.6	9.2µM*
COc1ccc(C(=O)c2cn(Cc3ccccc3F)c3cc4c(cc3c2=O)OCO4)cc1	?	10.4	.	-2.4%	.	?
COC(=O)C1=C[C@@H](C(=O)OC)[C@@H]2C3=C(C(=O)C2(C)C)[C@H](C)n2c(=O)n(-c4ccccc4)c(=O)n2[C@@H]3C1	?	4.0	-5.8	-1.9%	16.9	?
Cc1cccc(NC(=O)CSc2cccc3cccnc23)c1	?	1.3	46.9	4.7%	-4.0	?
CCCCC1CCC(C(=O)N2CC(=O)Nc3ccc(Cl)cc3C2c2ccc(F)cc2)CC1 (configuration not stated)	?	2.7	.	-6.5%	.	?
Cc1ccsc1/C=N\NC(=O)c1ccc2c(c1)OCO2	?	-7.1	0.0	-18.8%	-21.2	?
CCOc1ccc(CCNC(=O)C(O)c2ccccc2)cc1 (configuration not stated)	4.0%	3.2	15.2	-0.5%	3.5	-27.6%
OC(COc1ccc2ccccc2c1)Cn1ccnc1 (configuration not stated)	-16.1%	2.4	1.5	-2.3%	9.0	-20.7%
CC(NC(=O)Nc1ccccc1Cl)c1ccc2c(c1)OCO2 (configuration not stated)	-5.5%	-6.9	-2.6	1.4%	-7.6	0.7%
CCCCCCCCCC(=O)N[C@H](CN1CCOCC1)[C@H](O)c1ccccc1	?	-8.7	-12.9	-2.1%	-22.4	23.1µM*!
Cc1ccc(NC(=O)C(NC2CCCc3ccccc32)c2ccccc2)c([N+](=O)[O-])c1 (configuration not stated)	?	-8.0	-1.5	1.1%	?	23.1µM*
CCC1Cc2[nH]c(=S)[nH]c(=O)c2C(c2ccc(Cl)cc2)O1 (configuration not stated)	14.5%	5.6	18.3	-2.9%	2.8	22.8%
COC(=O)c1ccc(N2C(c3ccsc3)=Cc3cc4c(cc3C2CC(=O)c2ccco2)OCO4)cc1 (configuration not stated)	20.6µM*	6.8	9.0	-11.3%	20.1	14.6µM*
COc1ccccc1CN1CC(C(=O)NC2(c3ccccc3)CC2)CCC1=O (configuration not stated)	-16.9%	-2.4	-0.5	31.6µM*	?	-12.9%
COc1ccc(C(CC(=O)NCc2ccccc2)N2Cc3ccccc3C2=O)cc1 (configuration not stated)	?	-19.4	.	1.9%	.	23.1µM*
CCCOc1ccc(F)cc1-c1cc(C(=O)NCc2cc(C(F)(F)F)cc(C(F)(F)F)c2)[nH]n1	?	1.4	-12.2	?	85.4	?
SMILES	TDP1 cell CPT	DRD3 agonist	IL-1B inflam inh	ClpP mod	D3 antag	TDP1 cell noCPT
COC(=O)CCn1nc(-c2ccc(Cl)cc2)c2ccccc2c1=O	-24.0%	0.4	9.6	-1.2%	-6.7	?
Fc1ccccc1/C=C/c1ccc2ccccc2n1	?	6.6	7.6	-27.8%	12.0	?
CCOc1cc(CNc2ccc3c(c2)OCCO3)cc(Br)c1OCC	2.59µM*	4.3	-10.6	2.5%	40.2	0.82µM*
O=C(CN1C(=O)c2cccc3cccc1c23)N1CCc2ccccc2C1	20.6µM*	-3.7	-13.8	-2.7%	-2.1	11.6µM*
COc1ccc(OC)c(NC2=NC3(CCCC3)N=C(N)N2)c1	-21.2%	-4.9	16.5	-1.0%	-57.6*	-11.9%
COc1ccccc1CNC(=O)c1cc(-c2ccccc2)nn1CC1CC(c2cccc([N+](=O)[O-])c2)=NO1 (configuration not stated)	10.3µM*	-12.6	22.7	-2.4%	7.6	14.6µM*
CCOc1cccc2sc(N(CCN(C)C)C(=O)/C=C/c3cccs3)nc12	7.31µM*	-15.2	-103.1*	-1.8%	?	23.1µM*
COc1cccc(-n2nc(-c3ccnn3-c3ccc(C)cc3)c(=O)n(C)c2=O)c1	?	-4.5	-57.0*	-1.5%	-23.9	-28.4%
O=C(Cn1cc(S(=O)(=O)Cc2ccccc2F)c2ccccc21)NCc1ccccc1Cl	?	0.7	.	0.7%	.	?
CCOc1cccc(/C=N/NC(=O)c2ccc3c(c2)OCCO3)c1O	2.59µM*	3.6	62.0	.	-13.5	4.11µM*
COc1ccc(S(=O)(=O)N2CCCC2c2cccs2)cc1 (configuration not stated)	5.8µM*	1.8	0.0	-0.5%	-8.1	8.2µM*
Cc1cc(C)cc(N=c2c([N+](=O)[O-])nn(-c3cccc(Cl)c3)n2O)c1	11.2µM*	-1.8	-1.2	1.9%	-11.1	?
Oc1ccccc1C1CC(c2cccs2)=NC(c2ccc(Cl)cc2)N1 (configuration not stated)	20.6µM*	0.9	?	-7.4%	-5.5	4.11µM*
COc1ccc(NC(=O)C2=CC(c3ccc4c(c3)OCO4)=NS(=O)(=O)N2C)cc1OC	?	-4.5	.	-0.9%	.	?
CCC1(C(N)=O)CC2C=CC1C2 (configuration not stated)	-2.5%	-1.4	20.2	.	5.5	0.4%
Cc1ccccc1C(=O)NC1CC2CCCC(C1)N2CC(C)C (configuration not stated)	?	-1.5	-10.5	0.9%	-4.8	-25.7%
Cc1ccc(S(=O)(=O)N2CCN(C(=O)c3c(C)nn(-c4ccccc4)c3Cl)CC2)cc1	?	-14.3	-53.8*	-0.4%	-70.6*	?
